For one experiment, the system named is 7G8. The experiment in a line: qHTS profiling for inhibitors of Plasmodium falciparum proliferation (AID 504749). Further: nearly all actives have a fitted effect of over 60% in size. Further: potency means the concentration at half of the fitted maximal effect. The conditions noted are these: P. falciparum in erythrocytes, SYBR Green DNA, 72 h; series mostly up to 28.7 µM. In short, it runs like this: (§1)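 Infected RBCs, 0.3% parasitemia/2.5% Hct final; cpd 72 h, 37 C, 5% CO2; lysis buffer with saponin/triton/SYBR Green I, o/n RT dark; FI 485/535; norm. to artemisinin (0.29 uM) and DMSO.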

A further experiment concerns C2A. The description is as above. The conditions noted are these: P. falciparum in erythrocytes, SYBR Green DNA, 72 h; series mostly up to 28.7 µM. In short, it runs like this: as §1
Another experiment deals with CP191. The experiment is described as above. The conditions noted are these: P. falciparum in erythrocytes, SYBR Green DNA, 72 h; series mostly up to 28.7 µM. In short, it runs like this: as §1
Another experiment has as its system CP237. The experiment is described as above. To be noted: P. falciparum in erythrocytes, SYBR Green DNA, 72 h; series mostly up to 28.7 µM. In short, it runs like this: as §1
The next experiment has as its system CP256. Described as above. To be noted: P. falciparum in erythrocytes, SYBR Green DNA, 72 h; series mostly up to 28.7 µM. In short, it runs like this:
as §1

The next experiment concerns CP260. The experiment is described as above. To be noted: P. falciparum in erythrocytes, SYBR Green DNA, 72 h; series mostly up to 28.7 µM. In short, it runs like this:
as §1

The next experiment deals with CP265. Described as above. The conditions noted are these: P. falciparum in erythrocytes, SYBR Green DNA, 72 h; series mostly up to 28.7 µM. In short, it runs like this: as §1
For a further experiment, the system named is DFO2036. Described as above. The conditions noted are these: P. falciparum in erythrocytes, SYBR Green DNA, 72 h; series mostly up to 28.7 µM. In short, it runs like this: as §1
The next experiment has as its system Dd2. The description is as above. The conditions noted are these: P. falciparum in erythrocytes, SYBR Green DNA, 72 h; series mostly up to 28.7 µM. In short, it runs like this:
as §1

The subject of the next experiment is SC27B. The experiment is described as above. To be noted: P. falciparum in erythrocytes, SYBR Green DNA, 72 h; series mostly up to 28.7 µM. In short, it runs like this: as §1
Experiment [1] is described as follows: Cell Viability - Jurkat (AID 426;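 active means dose-dependent loss of cell ATP signal giving a full or clear fitted curve, ranked by lower potency value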; further: potency means the concentration at half of the fitted maximal effect). To be noted: qHTS. In short, it runs like this:
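qHTS, 1536-well; Jurkat E6-1, 5000 cells/well, complete medium; cpd 40 hr, 37 °C; CellTiter-Glo 20 min RT; luminescence. AC50 by Hill fit.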
(In general: qHTS replaces the single test concentration by a dilution series.)

Experiment [2] in a line: Cell Viability - Hek293 (AID 427;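 active means compounds whose dose-response curve shows a full or clear partial loss of cell viability, called from curve shape rather than a numeric limit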;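 further: potency means the concentration at half of the fitted maximal effect; cells exposed to compound for 40 hours at 37 °C before reading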). To be noted: qHTS. In short, it runs like this: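 HEK293 cells in complete medium were exposed to compound for 40 hr at 37 °C, then cellular ATP was read by CellTiter-Glo luminescence. Data were normalized to DMSO (basal) and 100 uM tamoxifen (100% inhibition), and AC50 came from Hill fits.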
Experiment [3] can be described thus: Cell Viability - HepG2 (AID 433; calls by dose curve;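 further: potency means the concentration at half of the fitted maximal effect; potency for ATP loss meaning cytotoxicity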). To be noted: qHTS. In short, it runs like this: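 Read-out is luciferase-based quantitation of cellular ATP as a measure of viable HepG2 cells after 40 h treatment at 37 °C. Signal decrease is scaled between DMSO-only and 100 uM tamoxifen controls, with AC50 fitted by the Hill equation.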
Experiment [4] can be described thus: Cell Viability - MRC5 (AID 434; calls by dose curve;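 further: potency means the concentration at half of the fitted maximal effect; potency reflects cytotoxicity seen as loss of intracellular ATP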). The conditions noted are these: MRC5 lung fibroblast viability, qHTS. In short, it runs like this:
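qHTS cytotoxicity in human lung fibroblast MRC5 cells; 40 hr treatment, 37 °C; cellular ATP by luciferase luminescence; DMSO = 0%, 100 uM tamoxifen = 100% inhibition; Hill-fit AC50.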

A short description of experiment [5]: Cell Viability - SK-N-SH (AID 435; calls by dose curve;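 further: potency means the concentration at half of the fitted maximal effect; compound exposure lasted 40 h at 37 °C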). The conditions noted are these: SK-N-SH neuroblastoma cell viability qHTS. In short, it runs like this:
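Luminescent ATP signal served as the viability read-out after 40 hours of compound treatment of human neuroblastoma SK-N-SH cells. Concentration-response data, scaled between DMSO and 100 uM tamoxifen, gave AC50 values by standard Hill modeling.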

Experiment [6] can be described thus: qHTS Assay for Identification of Small Molecule Inducers of Hypoxia Response (AID 2120; active means well fitted curve in the direction sought with a large enough effect in the signal ratio, with a control signal flat, not every such curve was filed as active; the % refers to the signal ratio). The conditions noted are these: hypoxia response reporter cells, beta-lactamase ratio readout; series mostly up to 104 µM. In short, it runs like this:
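ME-180 HRE-bla cells plated in Opti-MEM/0.5% dialyzed FBS, rested 4-5 h, then dosed with compound titrations by pin tool. After 17 h at 37 degrees C, CCF4 dye loaded 2.5 h at RT; 460/530 nm ratio gave %Activity and AC50.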

The subject of a further experiment is AS120. Nature of the experiment: qHTS profiling for inhibitors of Plasmodium falciparum proliferation (AID 504749). Further: nearly all actives have a fitted effect of over 60% in size. Further: potency means the concentration at half of the fitted maximal effect. The conditions noted are these: P. falciparum in erythrocytes, SYBR Green DNA, 72 h; series mostly up to 28.7 µM. In short, it runs like this: as §1
The test system of another experiment is CP247. The description is as above. The conditions noted are these: P. falciparum in erythrocytes, SYBR Green DNA, 72 h; series mostly up to 28.7 µM. In short, it runs like this:
as §1

In the next experiment the test system is CP297. The experiment is described as above. To be noted: P. falciparum in erythrocytes, SYBR Green DNA, 72 h; series mostly up to 28.7 µM. In short, it runs like this: as §1
The next experiment relates to DIV14. Described as above. The conditions noted are these: P. falciparum in erythrocytes, SYBR Green DNA, 72 h; series mostly up to 28.7 µM. In short, it runs like this: as §1

Potency and outcome data for nine compounds are collected here from PubChem BioAssay (NCATS).

The structures appear in SMILES notation. Records with an inconclusive call do not appear. A number with no mark means an inactive call. Active and inactive are the calls of the source. Unless noted, the call rests on the fitted dose curve; in most records, active means well fitted inhibition curve with a large enough effect; inconclusive means small, poorly fitted or top-dose-only effect; inactive means flat fitted curve, though single readings scatter.

Regarding `O=NCc1ccc([N+](=O)[O-])o1`, the Potency in the experiment on 7G8 was 8.91 µM (active). The Potency entry with C2A, in the experiment with CP191, in the experiment on CP237, with CP256, in the experiment with CP260 and in the experiment with CP265 was “inactive” in each case. Besides, the Potency result in the experiment on DFO2036, with Dd2 and in the experiment with SC27B was “inactive” each time.

`O[C@@H]([C@H](O)[C@@H](O)CBr)[C@@H](O)CBr`: the Potency in [1], in experiment [2], in experiment [3], in experiment [4] and in [5] was above 92 µM each time. The outcome in [6] was inactive.

`CCC(=O)O[C@@H](OP(=O)(CCCCc1ccccc1)CC(=O)N1C[C@H](C2CCCCC2)C[C@H]1C(=O)O)C(C)C` (stereo partly specified): the Potency in the experiment on 7G8 is 12.6 µM (active). Besides, the Potency entry with AS120, in the experiment with C2A, in the experiment with CP191, in the experiment with CP237, in the experiment with CP247 and in the experiment with CP256 was “inactive” throughout. The Potency result in the experiment on CP260, in the experiment on CP265, in the experiment with CP297, in the experiment with DFO2036, in the experiment on DIV14 and with Dd2 was “inactive” throughout. Also, the Potency result with SC27B is “inactive”.

For `Cc1cc(CC(C)CC(C)(C)C)n(O)c(=O)c1` (stereo unspecified), the Potency with 7G8 was 2.82 µM (active); in the experiment with AS120 it was 2.51 µM (active); in the experiment with C2A it was 2.51 µM (active); in the experiment with CP191 it was 1.12 µM (active); with CP237, 2.82 µM (active); in the experiment on CP247, 2.24 µM (active). The Potency in the experiment on CP256 was 1.26 µM (active); in the experiment on CP260, 3.16 µM (active); with CP265, 2.82 µM (active); in the experiment with CP297 it was 1.69 µM (active); with DFO2036 it was 1.78 µM (active); in the experiment with DIV14 it was 1.51 µM (active). Also, the results for the Potency in the experiment with Dd2 and in the experiment on SC27B were 7.94 µM (active) and 2.82 µM (active), respectively.

As to `CN1CC[C@H](CN2c3ccccc3Sc3ccccc32)C1`, the Potency is 1.41 µM (active) in the experiment with 7G8; 12.6 µM (active) in the experiment with AS120; 10 µM (active) with C2A; 10 µM (active) with CP191; 6.31 µM (active) in the experiment with CP237; 7.94 µM (active) with CP247. For the same compound, the Potency in the experiment with CP256 was 8.91 µM (active); in the experiment with CP260, 11.2 µM (active); in the experiment on CP265 it was 11.2 µM (active); in the experiment on CP297 it was 6.75 µM (active); in the experiment with DFO2036, 12.6 µM (active); in the experiment on DIV14, 4.26 µM (active). For the same compound, the results for the Potency in the experiment on Dd2 and in the experiment on SC27B were 3.55 µM (active) and 11.2 µM (active), respectively.

Consider `CCCCOCCO`, for which the Potency in experiment [1], in [2], in [3], in [4] and in [5] was above 92 µM each time. In addition, the result in experiment [6] was inactive.

With `Cc1c(N=C=O)cccc1N=C=O`, the Potency in [1], in experiment [2], in experiment [3], in [4] and in experiment [5] was above 92 µM each time. Moreover, the outcome in experiment [6] was inactive.

For the compound `COC(=O)c1ccc(C=O)cc1`, the Potency in [1], in experiment [2], in experiment [3], in [4] and in experiment [5] was above 92 µM in each case. Further, in [6], the outcome was inactive.

For the compound `C1OCOCO1`, the Potency in [1], in experiment [2], in experiment [3], in experiment [4] and in experiment [5] was above 92 µM each time. Also, the result in [6] was inactive. Moreover, the Potency entry with 7G8, in the experiment with AS120, with C2A, with CP191, in the experiment on CP237 and with CP247 was “inactive” in each case. Further, the Potency entry in the experiment with CP256, with CP260, in the experiment with CP265, with CP297, in the experiment with DFO2036 and in the experiment with DIV14 was “inactive” throughout. The Potency result in the experiment on Dd2 and in the experiment on SC27B was “inactive” throughout.
